Measurements reported in PubChem BioAssay (NCI).
This is part of a sample that, as a whole, favours compounds with a hit. Of some 79,000 tested, about 15% had one in any assay. Active and inactive are the calls of the source. Cut-off read from the data, not from the text of the source: active = growth inhibition above about 70%; inactive = the rest.

How the values were obtained:
[1] = NCI Yeast Anticancer Drug Screen. Data for the rad52 strain (AID 147);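 note: 0% = growth of vehicle-treated control cultures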; details: S. cerevisiae rad52 mutant growth inhibition, active compounds read high
Method in brief: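 Screen used a yeast mutant impaired in DNA repair. After compound exposure, growth was measured. Values reflect inhibition compared with vehicle-treated cells.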

[2] = NCI Yeast Anticancer Drug Screen. Data for the rad50EPP+ strain (AID 151);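 note: 0% = growth of vehicle-treated control cultures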; details: S. cerevisiae rad50 mutant strain, active compounds read high
Method in brief: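 Exposing the rad50EPP+ strain to each compound, growth was compared with vehicle-only cultures to give inhibition.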

[3] = NCI Yeast Anticancer Drug Screen. Data for the mgt1 strain (AID 153); details: S. cerevisiae mgt1 mutant growth inhibition, active compounds read high
Method in brief: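 Genetically defined yeast (mgt1) treated with compound; inhibition of growth expressed against vehicle-treated controls.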

[4] = NCI Yeast Anticancer Drug Screen. Data for the rad50 strain (AID 155);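 note: 0% = growth of vehicle-only cultures of the same strain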; details: S. cerevisiae rad50 strain growth inhibition, active compounds read high
Method in brief: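 Vehicle-treated cultures provide the reference for the growth inhibition reported for compound-exposed, repair-deficient yeast.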

[5] = NCI Yeast Anticancer Drug Screen. Data for the mec2-1 strain (AID 157); details: S. cerevisiae mec2-1 strain, active compounds read high
Method in brief: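 Readout is yeast growth inhibition, normalised to vehicle-treated controls, in the mec2-1 strain exposed to compound.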

[6] = NCI Yeast Anticancer Drug Screen. Data for the rad14 strain (AID 159);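 note: 0% = growth of vehicle-treated control cultures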; details: S. cerevisiae rad14 strain growth inhibition, active compounds read high
Method in brief: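 Inhibition of growth is reported for a repair-deficient yeast mutant following compound treatment, calculated relative to cultures that received vehicle.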

[7] = NCI Yeast Anticancer Drug Screen. Data for the sgs1 mgt1 strain (AID 161);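 note: 0% = growth of cultures given vehicle only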; details: S. cerevisiae sgs1 mgt1 strain, active compounds read high
Method in brief: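 Percent growth inhibition was derived by comparing compound-exposed mutant yeast with vehicle-exposed cultures. The strain carries alterations in DNA damage repair.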

[8] = NCI Yeast Anticancer Drug Screen. Data for the CLN2oe strain (AID 163);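 note: 0% = growth of vehicle-only control cultures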; details: S. cerevisiae CLN2oe strain, active compounds read high
Method in brief: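 Values reflect how much compound exposure reduced yeast growth, referenced to vehicle-exposed cells. Assay organism is a strain with a defined genetic change affecting cell-cycle control.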

[9] = NCI Yeast Anticancer Drug Screen. Data for the cln2 rad14 strain (AID 165);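 note: 0% = growth equal to vehicle treated cultures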; details: S. cerevisiae cln2 rad14 strain, active compounds read high
Method in brief: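 Relative to vehicle controls, growth inhibition of compound-treated cln2 rad14 yeast was recorded.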

[10] = NCI Yeast Anticancer Drug Screen. Data for the bub3 strain (AID 167); details: S. cerevisiae bub3 mutant strain, active compounds read high
Method in brief: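 Mutant yeast screening strain plus compound; vehicle-treated cultures serve as the 0% inhibition reference.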

[11] = NCI Yeast Anticancer Drug Screen. Data for the wt2 strain (AID 169); details: S. cerevisiae wt2 strain growth inhibition, active compounds read high
Method in brief: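 Values express reduction in yeast growth under compound treatment, referenced to vehicle-treated cells.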

[12] = NCI Yeast Anticancer Drug Screen. Data for the mlh1 strain (AID 171);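 note: 0% = growth of vehicle-treated control cultures of the same strain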; details: S. cerevisiae mlh1 strain growth inhibition, active compounds read high
Method in brief: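 Steps: expose the defined-mutant yeast strain to compound; expose a parallel culture to vehicle; measure growth; express compound effect as inhibition relative to the vehicle culture.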

[13] = NCI Yeast Anticancer Drug Screen. Data for the sgs1 strain (AID 173);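 note: 0% = growth of vehicle-only control cultures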; details: S. cerevisiae sgs1 mutant, active compounds read high
Method in brief: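 Treat defined-mutant yeast with compound; measure growth; calculate inhibition relative to vehicle-treated cells.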

[14] = NCI Yeast Anticancer Drug Screen. Data for the mlh1 rad18 strain (AID 175); details: S. cerevisiae mlh1 rad18 strain growth inhibition, active compounds read high
Method in brief: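 Test agents were incubated with a yeast strain of defined genotype (DNA damage repair defect). Inhibition of growth was derived by comparison with vehicle-exposed cultures.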

[15] = at 5.0 µM (retest, dose inferred, filed as 0.5)
[16] = at 50.0 µM (retest, dose inferred, filed as 5.0)

Measured: growth inhibition

O=C(NC(Nc1ccc(F)c(Cl)c1)(C(F)(F)F)C(F)(F)F)C(C(F)(F)F)C(F)(F)F
inactive: [1]; at 1.2 µM -2% | [1]; at 3.7 µM 12% | [2]; at 1.2 µM -7% | [2]; at 3.7 µM -13% | [2]; at 11.0 µM -25% | [2]; at 33.0 µM -16% | [2]; at 100.0 µM 2% | [3]; at 1.2 µM 26% | [3]; at 3.7 µM 25% | [3]; at 11.0 µM 54% | [4]; at 1.2 µM 8% | [4]; at 3.7 µM 17% | [4]; [15] 28% | [4]; at 11.0 µM 44% | [4]; at 50.0 µM 24.6% | [5]; at 1.2 µM 8% | [5]; at 3.7 µM 23% | [5]; [15] 3% | [5]; at 50.0 µM 27.6% | [6]; at 1.2 µM 9% | [6]; at 3.7 µM 19% | [6]; at 11.0 µM 26% | [7]; [15] 17% | [7]; at 50.0 µM 36% | [8]; at 1.2 µM 9% | [8]; at 3.7 µM 32% | [9]; [15] 43% | [10]; at 1.2 µM 5% | [10]; at 3.7 µM 15% | [10]; [15] 20% | [11]; at 1.2 µM 1% | [11]; at 3.7 µM 34% | [12]; at 1.2 µM 26% | [12]; at 3.7 µM 25% | [12]; at 11.0 µM 54% | [13]; at 1.2 µM 8% | [13]; at 3.7 µM 14% | [13]; at 11.0 µM 42% | [14]; [15] 21%
active: [1]; at 11.0 µM 70% | [1]; at 33.0 µM 93% | [1]; at 100.0 µM 97% | [3]; at 33.0 µM 94% | [3]; at 100.0 µM 98% | [4]; at 33.0 µM 91% | [4]; [16] 96% | [4]; at 100.0 µM 96% | [5]; at 11.0 µM 74% | [5]; at 33.0 µM 97% | [5]; [16] 92% | [5]; at 100.0 µM 98% | [6]; at 33.0 µM 85% | [6]; at 100.0 µM 94% | [7]; [16] 72% | [8]; at 11.0 µM 92% | [8]; at 33.0 µM 97% | [8]; at 100.0 µM 97% | [9]; [16] 98% | [9]; at 50.0 µM 88% | [10]; at 11.0 µM 80% | [10]; at 33.0 µM 95% | [10]; [16] 95% | [10]; at 50.0 µM 75% | [10]; at 100.0 µM 97% | [11]; at 11.0 µM 86% | [11]; at 33.0 µM 99% | [11]; at 100.0 µM 99% | [12]; at 33.0 µM 94% | [12]; at 100.0 µM 98% | [13]; at 33.0 µM 93% | [13]; at 100.0 µM 96% | [14]; [16] 90% | [14]; at 50.0 µM 93.4%
